Measurements as given in the supplement of paper PMC11417369.
± gives the standard deviation of the averaged measurements. Over roughly 25,000 sequences, “ln(normalized median fluorescence intensity)” has its median near 7.9; the highest 2% begin near 11. The sample holds the highest values, similar sequences and a random draw of the others, so the mix is not that of the screen.

System: PfAP2-I AP2 domain 3 (GST-tagged)
Assay: gcPBM binding intensity (ln(normalized median fluorescence intensity)); higher = stronger DNA binding
Summary of the method: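 Binding intensity is the highest Masliner-normalised natural-log median intensity over replicate spots in either probe orientation. To obtain it, GST-tagged P. falciparum DNA-binding domains made in E. coli were incubated for 1 h on an Agilent 4 × 180k array of primer-extended double-stranded 36-bp intergenic genomic probes plus negative controls. Detection used Alexa488 anti-GST antibody with scanning at 488 nm.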

Sequence	gcPBM binding intensity (ln)
TTCAAAAGATATATCGTGCACATATATATGATGAAA	11.155 ± 0.007
TCCGCATGTACATGGGTGCACATAACACCCATTTAA [GTGCAC_site9881]	10.4 ± 0.44
TATTAATATATAGTAGTGCAATAAAGATATACTGAA	10.9 ± 0.58
TAATTTTATATTAAAAGTACATAATAAAAACTATAA [XGTACX_site8779]	7.79 ± 0.22
GTTGAAATAAAATTAGTGCATATATAAATATATATA	10.2 ± 0.17
TTATAAATAAAAAGAGTGCAATTATAAATATATATA	10.1 ± 0.23
AACATTTTAAATTATACACACATTTTGAATATATAT [CACACA_site3470]	7.78 ± 0.53
GTAATTAAAATATATACACACAAAGGCTATTAAATA [CACACA_site1011]	7.68 ± 0.52
AGTTGCATACATTGAAGTACAGAACATTTATATATA [XGTACX_site240]	7.86 ± 0.44
ATTTTTATTTTTTTTGTGCACATTTTCATTTTCTAT [GTGCAC_site9580]	10.4 ± 0.47
CACATTAATTTTTGGGTGCACTTGGGAAATTTTGGT	10.9 ± 0.51
GTAATATTAATATAATGTACAAAATGAAACATATAT [XGTACX_site6219]	7.71 ± 0.57
ATATGTACGCAAGGTGCACACTGGTGCATTAAAAAA [CACACA_site1801]	12.1 ± 0.21
CAACCTTTTTTGTTGGTGCATAATTTTTTTTTCTTT	10.9 ± 0.52
TAAAAATATTTTCATTGTACATATATATAAATATAT [XGTACX_site1123]	7.59 ± 0.3
TGTATTAAAAATTTGGTGCAACTTTTACATAATAAT	9.49 ± 0.18
GGTTTGAATTTTTAAGTGCATATAACATAAATGAAA	9.86 ± 0.23
AAAAATAAAGAAACAGGTACGCATATATTAAGATAT [XGTACX_site8097]	7.98 ± 0.78
AAAAATATATAACAAAGTACATATATATTTAGTAAT [XGTACX_site8791]	7.43 ± 0.4
TAATCATAAAAAAATACACACATATAAAATATAGAT [CACACA_site7020]	7.51 ± 0.63
ATTTATATGCACCATTGTACGTTTTATAAAGTTTGG [XGTACX_site3755]	11.6 ± 0.83
AAAAAAAAAAAACACACACACACACCGATACATACA [CACACA_site8849]	7.92 ± 0.45
TATTAATTATATTTATGTACATAATCATATTATTAT [XGTACX_site7938]	7.66 ± 0.39
ATGGATTATACGTGCACACATATATACAAATAAATA [CACACA_site640]	11.19 ± 0.035

Sequence	gcPBM binding intensity (ln)
AATTAGCTATTTAAAAATATATAAAATTTATATATA [CACACA_negctrl_site390]	7.47 ± 0.2
CACTTTAATTTATGCACACATATGGAACAACAGCCA [CACACA_site994]	10.2 ± 0.38
ATAAAATAAAGGAAAAATATTAAGTTTTAAGAAAAT [CACACA_negctrl_site1066]	7.6 ± 0.76
GATAATCAGAATGGGGTGCAAAGAAAAAAAAAAAAA	10.7 ± 0.46
TGGGCACCCATATACACACACAAATACAATGATAAA [CACACA_site4762]	7.78 ± 0.28
AAAAAAAAAAAAAAAAGTACATGAAAAAAAGAAGAA [XGTACX_site8384]	8.7 ± 0.27
ATATATAACGGGCACACACACATTTACGTATGAATA [CACACA_site1833]	8.31 ± 0.49
ATATATCATAATAAAAGTACTTATATATTTTATATA [XGTACX_site560]	7.59 ± 0.33
ATAATAAATTCTACGCGTACAAAACCATGAACATTA [XGTACX_site7505]	8.02 ± 0.38
ATATAAAATACATGGGTGCAATATATTAAACAAATA [GTGCAC_site9421]	11.2 ± 0.48
ATATATATATATATATGTACATACATACAATCATAT [XGTACX_site6410]	9.38 ± 0.54
CCCCCCGTGTTATATACACACATAATCAAATAAAAT [CACACA_site4111]	10.9 ± 0.4
TATGTGTGACAAAATTGTACGGTCTCTTTATTTTGT [XGTACX_site2679]	7.72 ± 0.54
AACAAACAAATAGTTTATTTTGATTTTTTTAAAAAT [CACACA_negctrl_site693]	7.36 ± 0.65
TGTGTATTTATAAATACACACCAAATGTTAATATAT [CACACA_site6904]	8.03 ± 0.47
AATAAAATGAGATGTTGTACAGTTTTGATATATGCA [XGTACX_site3052]	7.96 ± 0.19
TATATATATATATGTGCACACATAATAAAAAAAAAA [CACACA_site3830]	10.55 ± 0.035
ACATATATATATATATATATATATATATTACATTTA [CACACA_negctrl_site627]	8.54 ± 0.28
AAAAATATAATATAATGTACACAAAAAAAAAAAATC [XGTACX_site1427]	7.93 ± 0.52
TGTTGGCAGGTGAATGCATGCATATAAGTCTATCTG [TGCATGCA_site781]	8.02 ± 1.1
ATATATTTATTAAGGTGTACAAAAATTATGTTGCAT [XGTACX_site7546]	8.26 ± 0.35
ATATATTATATTTAAGTGCATTAATTAAAATGCTTA [GTGCAC_site9403]	11.1 ± 0.73
TATATATATATATATGCATGTACATATATTTGTTAT [TGCATGCA_site379]	9.45 ± 0.14
TGAGCACAAATACAGGTGCATATAAAATATATGACG	10.3 ± 0.3

Sequence	gcPBM binding intensity (ln)
GAATATGTAAAGAAAGGTACACATGAAAATATGTGT [XGTACX_site446]	7.71 ± 0.66
ATTTCTCAATCGTAATGTACAAAAAAAAGGGAAAAG [XGTACX_site2781]	7.9 ± 0.58
TATAGTTTTGAAAACAAACACACAAAAAAAAAAAAA [CACACA_site1691]	8.07 ± 0.7
TTATATTTAGTATATGCACACTTTATGTTTGTTATT [CACACA_site5163]	9.29 ± 0.21
AAAATTTCTTTTTTTTGTACATATATAATAATATAT [XGTACX_site7107]	7.82 ± 0.39
CCTTTTGGATGAAAGTGTACAGGTGAGAAAAATTCC [XGTACX_site3358]	8.07 ± 0.54
AAGAATTTTCGATTTGCACACATTTGTAAAATAAAA [CACACA_site2354]	9.16
ATATACATTCTATATACATGCATACTTCATTTTGTG [TGCATGCA_site966]	8.03 ± 0.85
AATATATGTTTAATTTCACACACAAATATACATTTT [CACACA_site9385]	7.69 ± 0.65
ATTTCCCCAACGTGGGTGCATATATTTATGTGTGAA [GTGCAC_site9439]	10.9 ± 0.82
TTTTTTTTTAATATTTGTACACAACATGAAACATTT [XGTACX_site473]	8.16 ± 0.53
CCATTATACACAATATGTACATATATATAATCATTT [XGTACX_site7942]	8.04 ± 0.43
ATATATTTTTAAAAAAATTAAGAATTTTACATCTCC [CACACA_negctrl_site1450]	7.59 ± 0.65
AGACCTTTAATTTGTGTGCACATAATTAGTGTACAT [GTGCAC_site9434]	9.96 ± 0.16
TAAATTAATACCTATGCACACATTTTTTTTTTTAAA [CACACA_site1238]	8.32 ± 0.47
TTTTTAATTTTGTGGGTGCTTTCGTGTTATTATATA	9.415 ± 0.021
AAAGCACCCAGGCACACACACAAAGGAAAAGAAAAA [CACACA_site232]	7.95 ± 0.49
TTTATTTTCCAAAGGGTGCACATAGTTAAAACGATA [GTGCAC_site9855]	11.1 ± 0.29
ATAGTTTAATTTATATGTACATATAATATTGATTTG [XGTACX_site7520]	7.89 ± 0.41
AAAAAAAAAAAACACACACACACACCCAAATATATA [CACACA_site150]	7.91 ± 0.2
AAAATTAAAATATCACGTACGAAGAAAAAATTAAGA [XGTACX_site6437]	7.86 ± 0.54
AATGCTATCATTAATGCACACATTTAAACTTAATAT [CACACA_site5878]	11 ± 0.61
TATATATATATAATTGTGCACATAATTTTAAACCAA	11.1 ± 0.13
TATCATATATGAAGGTGTACGATTTATTATATAAAT [XGTACX_site7010]	7.87 ± 0.54

Sequence	gcPBM binding intensity (ln)
AATAATAAAAAAAGTGCACACACATAATATATATAT [CACACA_site9100]	9.95 ± 0.014
TTTTTTTTTTTTTTTACACACTGCATACAAGAAAAA [CACACA_site5642]	8.54 ± 0.66
TTTCAAAAAAATAGCTATATTTATATTAATGCACGA [TGCATGCA_negctrl_site63]	11.9 ± 0.45
TATACAACTTTATGAAGTACAAAAAGTTCTATATAT [XGTACX_site3866]	7.52 ± 0.44
TATTTATATGTATATACATGCACATATATATGAAAC [TGCATGCA_site1005]	8.35 ± 0.57
ACATATACAAGACACACACACAACGTTTTAATAAAT [CACACA_site7017]	8.12 ± 0.46
TTTTGTAAAAAGAAAAATTAGAATATATCGTATATA [XGTACX_negctrl_site617]	7.19 ± 0.45
CTATAATATTAGTGCACACACAAAAATGTACTAAAC [CACACA_site6442]	11.6 ± 0.62
GGTATATTAAAATAGGTGCATAAAACTAAGAGAAAA [GTGCAC_site9781]	11.3 ± 0.54
TAAAATATTTCAAAGGTGCAATGATAATTTAAGACG [GTGCAC_site9609]	10.6 ± 0.54
TTTTAGTTAATTCATGCATGTAAAGTTTTATTTATA [TGCATGCA_site252]	7.72 ± 0.54
TAATATATATAACAAGTGCAAAAAAATATAGATATT [GTGCAC_site9625]	9.38 ± 0.33
CATTAAAATATGAGATGTACACAATATCTATTATAT [XGTACX_site4979]	7.82 ± 0.51
TATTACATACATATCTGTACATATATTAATGCACAA [XGTACX_site3315]	11.6 ± 1
AAAAAAAAAAAAAAAGTGCACTGAAAATATATTGAA [GTGCAC_site9395]	11 ± 0.2
TTTCTTTCTTTCTTTTTTTAAATATTTTTTAAAAAT [TGCATGCA_negctrl_site206]	7.98 ± 0.62
TGTGTCCATTGAACAGTGCAATAAAAACTTTTACAT	11.2 ± 0.59
TACACACCTAACTATGCATGCATCAATATAGTGGAT [TGCATGCA_site443]	7.76 ± 0.75
TAAAATTTGTACATAGTGCAATTTTTTTTTTTTTTT	9.81 ± 0.099
ATATGCACTTTTTGCACACGTATGAATAACAAAATA [CACACA_site1810]	10 ± 0.25
GAAAAAATTTTATGGTGTACTTTATTTATTTATATA [XGTACX_site6323]	8.06 ± 0.28
